# Screening data (PubChem BioAssay)
# HP1b binding inh = HP1-beta chromodomain-methylated histone interaction inhibition; Potency, µM (titrated, usually from 114 µM), without a hit: top-dose activity change, negative = inhibition, usual class: inhibitors; 390,000 compounds, 0.56% hits; P83916; AlphaScreen HP1-beta / biotin-H3K9me3 peptide binding; further: nearly all actives have a fitted effect of over 70% in size
#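 Compound inhibition of the preformed complex between 50 nM HP1-beta and 50 nM biotinylated H3K9me3 peptide was read by AlphaScreen. Buffer was PBS pH 7.4 with 0.01% Tween-20. Incubations ran 30 min at room temperature, with 10 ug/mL donor/acceptor beads.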
# GLS inhibitor = glutaminase GLS (human) inhibition; Potency, µM (titrated, usually from 45.5 µM), for inactives: at the highest dose activity change, negative = inhibition, actives largely listed as inhibitors; 410,000 compounds, 0.21% hits; GLS enzymatic activity, qHTS titration; further: on the % scale 0 is the no-effect control and ±100 the full control effect
#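 Enzyme dispensed in phosphate buffer (45 mM, pH 8.2, 0.02% Tween-20), compounds pinned in, then 1 mM L-glutamine solution and the glutamate oxidase–HRP–Amplex Red mix added; fluorescence read immediately and again after 30 min at room temperature.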
# G9a inh = blocks human histone lysine methyltransferase G9a; Q96KQ7; G9a H3K9 monomethylation, AlphaScreen, 2 h; Potency, µM (top dose mostly 102 µM), without a hit: at the top dose activity, negative = inhibition, most hits filed as inhibitors; 350,000 compounds, 8.8% hits; AID 504332; further: on the % scale 0 is the no-effect control and ±100 the full control effect; nearly all actives have a fitted effect of over 75% in size
#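 Methyltransferase reactions run at room temperature for 2 h (20 nM enzyme, 500 nM biotin-H3K9 peptide, 20 uM SAM) after a 15 min compound preincubation; product detected by AlphaScreen beads and anti-H3K9me1 antibody.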
# L3MBTL1 inh = blocks human L3MBTL1. Q9Y468. AlphaScreen L3MBTL1–H3K9me1 peptide binding. Potency, µM (titrated, usually from 57.1 µM), without a hit: at the highest dose activity, negative = inhibition, usual class: inhibitors. 230,000 compounds, 0.66% hits. AID 485360; further: on the % scale 0 is the no-effect control and ±100 the full control effect; nearly all actives have a fitted effect of over 60% in size
#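 First, the protein-peptide complex forms for 30 min at room temperature (L3MBTL1 50 nM, biotinylated H3K9me1 peptide 75 nM). Next, compounds are pin-transferred and incubated 30 min. Finally, AlphaScreen beads are added and read after 30 min.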
# JMJD2A Tudor inh = inhibitors of human JMJD2A Tudor domain; AID 504339; AlphaScreen JMJD2A-Tudor / H3K4me3 peptide binding; Potency, µM (top dose mostly 114 µM), without a hit: at the top dose activity change, negative = inhibition, most hits filed as inhibitors; O75164; 390,000 compounds, 4.4% hits; further: on the % scale 0 is the no-effect control and ±100 the full control effect; nearly all actives have a fitted effect of over 50% in size
# BAZ2B inh = blocks human BAZ2B; Q9UIF8; AlphaScreen BAZ2B-H3K14Ac peptide displacement; Potency, µM (series often up to 114 µM), for the others: at the highest dose activity change, negative = inhibition, most hits filed as inhibitors; 360,000 compounds, 4.4% hits; further: on the % scale 0 is the no-effect control and ±100 the full control effect; nearly all actives have a fitted effect of over 60% in size
#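 AlphaScreen luminescence quantifies BAZ2B engagement of H3K14Ac peptide; the protein and biotinylated peptide are both at 50 nM final, buffer PBS pH 7.4 with 0.01% Tween-20, all steps at room temperature.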
# Starred values were filed as active, the others as inactive; ? = inconclusive; . = no result given; [ ] = remark or other dose. Hits are enriched below; roughly 10% of the tested compounds scored in any of these assays. The call rests on the fitted dose curve; in most records, active means well fitted curve in the direction sought with a large enough effect; inconclusive means small, poorly fitted or top-dose-only effect, or another doubt; inactive means no such curve, though single readings can be large; an effect the other way counts as inactive or inconclusive. Potency means the concentration at half of the fitted maximal effect.
SMILES,HP1b binding inh,GLS inhibitor,G9a inh,L3MBTL1 inh,JMJD2A Tudor inh,BAZ2B inh
COc1ccccc1C(O)c1nccn1Cc1ccccc1 (stereo not given),25%,.,.,.,-18%,.
COc1ccc(NC(=O)CC2C(=O)N(Cc3ccccc3)C(=S)N2CCN2CCOCC2)cc1 (stereo not given),14%,-11%,-5%,-8%,-22%,-35%
COC(=O)n1c(=O)oc2ccccc21,26%,2%,-18%[59 µM],0%,-12%,-6%
Cc1ccc(Cl)cc1N1CCN(C(=O)CCCCCn2c(=O)[nH]c3ccccc3c2=O)CC1,2%,-11%,1%[59 µM],.,?,-20%
CCC(C(=O)O)n1c2ccccc2c2cn[nH]c(=O)c21 (stereo not given),30%,-5%,45µM*,.,-12%,4%
Cc1ccc(NC(=O)c2c(C)oc3ccc(O)c(CN4CCN(Cc5ccccc5)CC4)c23)cc1,11%,-5%,-42%[59 µM],.,-25%,-20%
Cc1ccc(Nc2nc(N)c([N+](=O)[O-])c(N3CCC(C)CC3)n2)cc1C,?,1%,?,2%,56µM*,25µM*
COc1ccc(NC(=O)C2CCCCN2N)cc1OC (stereo not given),-11%,26%,?,-4%,-18%[11.4 µM],9%
CCCCOc1ccc(C(C)NC(=O)CN2C(=O)CSc3ccc(S(=O)(=O)N4CCOCC4)cc32)cc1 (stereo not given),-9%,-5%,9%[59 µM],.,-21%,-1%
CC(=O)N1CCc2c(sc(NC(=O)c3cccc(N4C(=O)CCC4=O)c3)c2C(N)=O)C1,26%,5%,45µM*,.,0%,-27%
CC(=O)N1CCN(C(=O)CC2OC(=O)c3ccccc32)CC1 (stereo not given),-13%,-7%,40µM*,-7%,-26%,?
Fc1ccc(-n2c(-c3cc(C4CC4)[nH]n3)n[nH]c2=S)cc1Cl,11%,-8%,1.6µM*,.,79µM*,?
Cc1ccc(-c2nc(CS(=O)CC(=O)NC3CCCCC3)c(C)o2)cc1 (stereo not given),43%,-12%,?,.,-3%,-20%
Cc1nn(-c2ccccc2)c(Cl)c1/C=C1\SC(=S)N(CCCCCC(=O)O)C1=O,?,8%,8%[12.7 µM],-26%,?,?
COc1ccc(N=Nc2n(C)c3ccccc3[n+]2C)cc1,.,.,.,-20%,.,40µM*
CCOC(=O)c1c(-c2ccc(C)cc2)csc1NC(=O)c1cc(=O)c2cc(C)c(C)cc2o1,15%,-2%,-6%[59 µM],.,8%,-15%
O=[N+]([O-])c1ccccc1CN1CCN(c2ncccn2)CC1,?,-4%,?,3%,18µM*,50µM*
O=[N+]([O-])c1ccc(N=Nc2ccc(O)cc2O)cc1,15%,-4%,40µM*,.,-8%,32µM*
Cc1ccc(N(O)C(=O)NCCCCNC(=O)N(O)c2ccc(C)cc2)cc1,16%,1%,79µM*,.,?,-28%
O=C(c1cccc2ccccc12)N1CCN(S(=O)(=O)c2ccccc2)CC1,78%,.,.,.,-18%,.
CCCCNCC#CCOc1cc(C)ccc1C(C)C,-3%,2%,.,91%,22µM*,?
Cc1cc(-c2n[nH]c(=S)n2-c2ccccc2C)cs1,20%,-17%,1.3µM*,1%,35µM*,-4%
